Screening results (PubChem BioAssay)
Anthrax LF prot: Bacillus anthracis LF protease inhibitors, primary screen, biochemical, multiplex microsphere, MLPCN library | Lethal factor (Bacillus anthracis), P15917 | multiplex microsphere protease cleavage assay | inhibition, % at 10 µM | actives 0.12% (n = 360,000) | AID 588501, 2011
SARS 3CLpro inh: SARS-CoV 3CLpro protease inhibitors, primary screen, biochemical, quenched FRET; Replicase polyprotein 1ab (Severe acute respiratory syndrome coronavirus), P0C6X7; recombinant SARS-CoV 3CLpro, quenched FRET peptide cleavage; inhibition, % at 6 µM; actives 0.14% (n = 290,000); in the data active = inhibition above about 12%
Bead autofluor: compound fluorescence in toxin protease inhibitor counterscreen | compound autofluorescence counterscreen, microsphere flow cytometry; hits give high values | fluorescence intensity (test concentration not listed) | actives 3.1% (n = 360,000); in the data active = fluorescence intensity above about 16000; inconclusive = no clear call, values can overlap the other calls
BoNT-A LC inh2: BoNT/A light chain protease inhibitors, primary screen, biochemical, flow cytometry, MLPCN library | multiplex microsphere protease substrate cleavage | AID 588499, 2011 | Botulinum neurotoxin type A light chain protease (Clostridium botulinum A str. ATCC 3502) | inhibition, % at 10 µM | actives 0.17% (n = 360,000)
VHR inh abs: VHR1 phosphatase inhibitors, primary screen, biochemical, absorbance, uHTS; Dual specificity protein phosphatase 3 (Homo sapiens), P51452; recombinant VHR phosphatase, pNPP absorbance; inhibition, % at 13.3 µM; actives 0.52% (n = 290,000); AID 1654, 2009; in the data active = inhibition above about 50%
Target sequence (P51452 whole entry, looked up): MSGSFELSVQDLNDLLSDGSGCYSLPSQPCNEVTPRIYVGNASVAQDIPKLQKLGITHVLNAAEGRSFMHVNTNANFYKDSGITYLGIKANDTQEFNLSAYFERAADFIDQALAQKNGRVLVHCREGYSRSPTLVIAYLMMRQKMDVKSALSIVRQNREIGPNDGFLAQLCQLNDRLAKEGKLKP
BoNT-F LC inh: BoNT/F light chain protease inhibitors, primary screen, biochemical, flow cytometry, MLPCN library | Botulinum neurotoxin type F light chain protease (Clostridium botulinum) | Multiplex microsphere protease cleavage assay | inhibition, % at 10 µM | actives 0.22% (n = 360,000) | AID 588497, 2011; in the data active = inhibition above about 35%, passing the limit was not always enough; inconclusive = no clear call, values can overlap the other calls
Each line names hits and unclear results; the compound was inactive in the other large screens. Shown are actives, neighbours in structure and some others; about 3.9% of the full set was active somewhere. Rule as the data show it, unless noted: active = inhibition above about 30%; inconclusive = no clear call, values can overlap the other calls; inactive = below that.

O=C(NC1CCCC1)C1c2ccccc2OCC(=O)N1CCCN1CCOCC1 (configuration not stated)	none (no result: SARS 3CLpro inh, VHR inh abs)
COc1ccc(OC)c(CNC(=O)C2CCN(S(=O)(=O)N3CCCCC3)CC2)c1	VHR inh abs 51
CCOc1cc(C2c3c(oc4cc(C)c(Cl)cc4c3=O)C(=O)N2Cc2ccco2)ccc1O (configuration not stated)	Bead autofluor 21623
CCCC(c1nnnn1CCOC)N(Cc1cc2cc(C)c(C)cc2[nH]c1=O)CC1CCCO1 (configuration not stated)	Bead autofluor 16616
COc1cccc(-c2ccc(-c3noc(-c4cccs4)n3)c(OC)n2)c1	none
CC(C)C(=O)Nc1ccc(NC(=O)c2ccc(COc3ccccc3)cc2)cc1	BoNT-F LC inh inconclusive
Cc1ccc(CNCC(O)(c2ccc(F)cc2)c2ccc(F)cc2)cc1	Bead autofluor 22638, BoNT-A LC inh2 inconclusive
Cc1ccc(S(=O)(=O)Nc2ccccc2F)cc1C(=O)NCc1ccco1	none (no result: SARS 3CLpro inh, VHR inh abs)
COc1ccc(-n2nc(C(=O)NCc3ccco3)c3ccccc3c2=O)cc1	Bead autofluor 19127
O=C(CCC(NC(=O)OCc1ccccc1)C(=O)OCC(=O)N1CCCCC1)OCC(=O)N1CCCCC1 (configuration not stated)	Bead autofluor 21055
Cc1ccc(S(=O)(=O)N2CCN(C(=O)CSCc3ccc(C(C)C)cc3)CC2)cc1	none (no result: SARS 3CLpro inh, VHR inh abs)
Cc1ccc(N(CC(=O)N2CCCCCC2)S(C)(=O)=O)c(C)c1	none (no result: SARS 3CLpro inh, VHR inh abs)
Cc1ccccc1C(NC(N)=O)c1ccccc1 (configuration not stated)	Bead autofluor 16482
CCCCNc1nnc(SCC(=O)c2c(N)n(C3CC3)c(=O)[nH]c2=O)s1	none (no result: SARS 3CLpro inh, VHR inh abs)
COc1cccc(NC(=O)NNS(=O)(=O)c2ccc(OC)cc2OC)c1	VHR inh abs 50.2
Fc1ccccc1-c1nnc2c3ccccc3nc(N3CCOCC3)n12	Bead autofluor 19272
O=C(O)CCC(=O)N1CCC(n2nnc3cc(C(F)(F)F)ccc32)CC1	Anthrax LF prot inconclusive, Bead autofluor inconclusive
CN(C)c1ccc(NC(=O)CSc2nnc(-c3cccs3)n2Cc2ccco2)cc1	Bead autofluor 22600, BoNT-A LC inh2 inconclusive
CC1CCCN(C(=O)c2cc(F)c(F)cc2Cl)C1 (configuration not stated)	Bead autofluor 22587
COc1ccc(C(=O)Nc2ccccc2C(=O)NCCCn2ccnc2)cc1	none
NNC(=O)c1sccc1OCc1ccc(F)cc1	Bead autofluor inconclusive, VHR inh abs 55
CCNC(=O)C1(C)CCCN(Cc2cccc(Oc3ccccc3)c2)C1 (configuration not stated)	none (no result: SARS 3CLpro inh, VHR inh abs)
COc1ccccc1CC(=O)Nc1ccccc1O	Bead autofluor 20480
COc1ccc2[nH]c(=O)c(CN(C(=O)c3cccnc3)c3ccc(C)cc3C)cc2c1	none
Cc1nn(-c2ccccc2)c(C)c1/C=N\NS(=O)(=O)c1ccc(Cl)cc1	none
O=C(OC(C(=O)NC1CCCCC1)c1ccccc1F)c1ccco1 (configuration not stated)	none
Cc1ccc(S(=O)(=O)N2C[C@H]3C(=O)C[C@@H](c4ccccc4)N(S(C)(=O)=O)[C@H]3C[C@H]2c2ccccc2)cc1	none (no result: SARS 3CLpro inh, VHR inh abs)
CC1(C(=O)Nc2cccc3ccccc23)CCN1C(=O)Cc1ccc(Cl)cc1Cl (configuration not stated)	none (no result: SARS 3CLpro inh, VHR inh abs)
Cc1ccc(-n2c(=O)c3sccc3n(CC(=O)NCc3ccco3)c2=O)cc1	none
CC(C)Cn1c(SCC(=O)c2ccc(Cl)s2)nnc1-c1ccco1	Bead autofluor 22317
CC(C)OC(=O)Nc1ccc2c(c1)N(C(=O)CCN1CCOCC1)c1ccccc1CC2	none
O=C(COC(=O)COc1ccc2ccccc2c1)NCC(F)(F)F	BoNT-F LC inh 37
CCc1ccc(CNC(=O)Cc2ccc(NC(=O)C3=C(C)OCCS3)cc2)cc1	VHR inh abs 51.3
Cc1cc(C(=O)CN2C(=O)NC(Cc3c[nH]c4ccccc34)C2=O)c(C)n1C (configuration not stated)	Bead autofluor 23788
CC(Oc1ccc(Cl)cc1Cl)C(=O)NC1CCSC1=O (configuration not stated)	Bead autofluor 22259
COCCN(C(=O)c1ccc2c(c1)S(=O)(=O)N=C1CCCCCN12)c1c(N)n(CC(C)C)c(=O)[nH]c1=O	none (no result: SARS 3CLpro inh, VHR inh abs)
COc1ccccc1N1CCN(C(=O)[C@@H]2CCCN2C2=NS(=O)(=O)c3ccccc32)CC1	none (no result: SARS 3CLpro inh, VHR inh abs)
